Most compounds without a hit are left out; they make up all but 18% or so of the library.
TDP1 inh: TDP1 (human) enzyme inhibition. Q9NUW8. recombinant TDP1, AlphaScreen DNA substrate cleavage. Potency, µM (top dose mostly 130 µM), inactives show at the top dose activity change, negative = inhibition, actives largely listed as inhibitors. 350,000 compounds, 0.28% hits. AID 485290; also: potency is read from the fitted curve at half-maximal effect; % is scaled to controls: 0 for no effect and ±100 for the full control effect; nearly all actives have a fitted effect of over 40% in size
Target sequence (Q9NUW8 whole entry, looked up): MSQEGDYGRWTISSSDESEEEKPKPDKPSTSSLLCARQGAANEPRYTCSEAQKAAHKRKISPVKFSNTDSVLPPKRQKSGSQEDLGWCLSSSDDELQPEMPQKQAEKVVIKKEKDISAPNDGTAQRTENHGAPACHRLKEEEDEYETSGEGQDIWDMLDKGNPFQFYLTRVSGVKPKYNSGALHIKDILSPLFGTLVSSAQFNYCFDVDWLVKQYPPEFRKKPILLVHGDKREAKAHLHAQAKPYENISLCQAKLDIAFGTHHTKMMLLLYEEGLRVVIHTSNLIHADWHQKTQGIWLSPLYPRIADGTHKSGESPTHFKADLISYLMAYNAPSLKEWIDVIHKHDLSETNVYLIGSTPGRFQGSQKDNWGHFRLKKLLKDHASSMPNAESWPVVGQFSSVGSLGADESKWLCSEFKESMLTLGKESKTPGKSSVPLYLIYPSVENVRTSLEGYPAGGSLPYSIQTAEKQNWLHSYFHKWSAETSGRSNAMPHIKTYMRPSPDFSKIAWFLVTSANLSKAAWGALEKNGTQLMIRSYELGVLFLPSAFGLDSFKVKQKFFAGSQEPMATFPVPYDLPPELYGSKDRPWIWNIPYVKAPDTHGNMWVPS
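Signal: AlphaScreen proximity between streptavidin donor and anti-FITC acceptor beads on intact substrate. Reaction: Tdp1 1 nM, substrate 15 nM final, 5 min RT after 15 min compound preincubation.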
TDP1 cell noCPT: qHTS for Inhibitors of human tyrosyl-DNA phosphodiesterase 1 (TDP1): qHTS in cells in absence of CPT | DT40 Tdp1-/- hTDP1 cells, no CPT, ATP luminescence, 48 h | Potency, µM (top dose mostly 46.2 µM), for inactives: at the highest dose activity change, negative = growth inhibition, most hits filed as inhibitors | 420,000 compounds, 15% hits | AID 686978, 2013; also: potency is read from the fitted curve at half-maximal effect; % is scaled to controls: 0 for no effect and ±100 for the full control effect; nearly all actives have a fitted effect of over 55% in size
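Stably hTDP1-transfected Tdp1-null chicken DT40 cells were treated with library compounds minus camptothecin and grown for at least 48 hr at 37 °C, after which cellular ATP was quantified by luminescence.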
HepG2 tox: counter-screen for TGF-b inhibitors: cytotoxicity in HepG2 cells; HepG2 CAGA-GFP viability, ATP luminescence, 18 h; AID 588856; 410,000 compounds, 0.76% hits; Potency, µM (top dose mostly 46.1 µM), inactives show at the top dose activity change, negative = cytotoxicity, most hits filed as cytotoxic; also: potency is read from the fitted curve at half-maximal effect
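CellTiter-Glo luminescence gave cytotoxicity after 18 hours at 37 degrees C. The cells were HepG2 CAGA-GFP in 1% FBS DMEM, stimulated with 500 pg/mL TGF-beta after compound addition. %Activity was normalised to no-cell wells (complete cell-killing) and DMSO (no toxicity), and curves were fitted and classified.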
TDP1 cell CPT: DT40-hTDP1 cell growth loss with CPT; chicken DT40 Tdp1-/-;hTDP1 cells + 20 nM CPT, ATP luminescence, 48 h; Potency, µM (series often up to 46.2 µM), for inactives: at the highest dose activity change, negative = growth inhibition, usual class: inhibitors; 420,000 compounds, 12% hits; also: potency is read from the fitted curve at half-maximal effect; % is scaled to controls: 0 for no effect and ±100 for the full control effect; nearly all actives have a fitted effect of over 55% in size
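Chicken DT40 Tdp1-/- cells complemented with human TDP1, 400 cells/well, exposed to compounds plus 20 nM camptothecin for at least 48 h at 37 C; viability read as ATP content by CellTiter-Glo luminescence.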
TGFb SMAD3 inh: TGF-b pathway inhibition | HepG2 CAGA-GFP TGF-b/SMAD3 reporter, GFP fluorescence, 18 h; TGF-beta stimulated, 500 pg/mL final | AID 588855 | Potency, µM (top dose mostly 46.1 µM), without a hit: at the top dose activity, negative = inhibition, usual class: inhibitors | 410,000 compounds, 1.2% hits; also: potency is read from the fitted curve at half-maximal effect; % is scaled to controls: 0 for no effect and ±100 for the full control effect; nearly all actives have a fitted effect of over 65% in size
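GFP signal (ex488/em500-530) from TGF-beta-stimulated HEPG2 CAGA-GFP cells, 500 pg/mL final, 18 h at 37 degrees C in DMEM plus 1% FBS, normalized to unstimulated and DMSO-stimulated controls.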
IL-1B inflam inh: inhibitors of inflammasome signaling (IL-1 beta secretion); THP-1 LPS/ATP IL-1B secretion, AlphaLISA, 16 h; hits give low values; activity change, % at 57.5 µM; 360,000 compounds, 4.7% hits; AID 743279; in the data active = activity change below about -50%; inconclusive = mostly about -30% to -49%; also: % is scaled to controls: 0 for no effect and ±100 for the full control effect
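THP-1 cells pretreated 1 hr with compounds (up to 57.5 uM final), then stimulated with LPS (250 ng/mL final) plus ATP (1.25 mM final); secreted IL-1B measured by AlphaLISA after 16 hr, decreased signal indicating inhibition.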
Starred values were filed as active, the others as inactive; ? = inconclusive; . = no result shown; [ ] = remark or other dose. Unless noted, calls follow the shape of the dose curve; as a rule, active = well fitted curve in the direction sought with a large enough effect; inconclusive = small, poorly fitted or top-dose-only effect, or another doubt; inactive = no such curve, though single readings can be large; an effect the other way counts as inactive or inconclusive.

SMILES | TDP1 inh | TDP1 cell noCPT | HepG2 tox | TDP1 cell CPT | TGFb SMAD3 inh | IL-1B inflam inh
C[C@H](N=C(NC#N)Nc1ccncc1)C(C)(C)C | 9.0%[56.1 µM] | ? | . | -26.2% | . | .
O=C(NCc1ccc(F)cc1)C1CCCN(C(=O)Nc2ccc(F)cc2)C1 (stereo not drawn) | 9.6% | -31.9% | -16.2% | 4.0% | -9.6% | -5.1
O=C1C2C3C=CC(C3=C(c3ccccc3)c3ccccc3)C2C(=O)N1Cc1ccccc1 (stereo not drawn) | -9.8% | 18.4µM* | -3.4% | ? | ? | 0.0
CN1CC(c2ccc(Cl)c(Cl)c2)[C@@]2(COc3ccccc3C2=O)[C@@]12C(=O)Nc1ccccc12 (stereo partly drawn) | 2.1% | ? | -10.2% | 18.4µM* | 0.8% | -12.3
CC1=C(C(=O)OCc2ccccc2)C(c2cccs2)N2C(=O)CCSC2=N1 (stereo not drawn) | 0.0% | -25.3% | 0.5% | 0.3% | -6.2% | -56.4*
CCc1nonc1NC(=O)c1oc2cc(C)c(Cl)cc2c1C | 2.1% | 9.2µM* | 26.1% | ? | 16.6% | 17.2
Cc1ccccc1S(=O)(=O)Cc1ccc(C(=O)N2CCN(c3ccccc3F)CC2)o1 | 5.8% | ? | -2.5% | ? | -4.8% | 12.6
CCOc1ccc(CCNC(=O)c2sc3nc4n(c(=O)c3c2C)CCC4)cc1 | 1.8% | 3.7% | 2.7% | -21.1% | -65.0% | 38.7
COC(=O)c1ccccc1S(=O)(=O)N1CCC(C(=O)Nc2ccc(N3CCOCC3)cc2)CC1 | 0.5% | -11.7% | -33.1% | 1.3% | 9.5% | ?
COc1ccc(-c2nc3c(C#N)c[nH]n3c2NC2CCCCC2)cc1 | 2.9% | 16.4µM* | -29.3% | 16.4µM* | ? | .
CCCCN(CC)C(=O)Cn1nc(C)c2c(C)n(-c3ccccc3)nc2c1=O | -8.5% | -12.5% | -3.7% | -7.8% | 1.2% | .
Oc1ccc(Cl)cc1C1=NNC(c2ccc(Cl)cc2)C1 (stereo not drawn) | 2.6% | 13µM* | -25.3% | 23.1µM* | ? | ?
COc1cccc(NS(=O)(=O)c2ccc3c(c2)[C@H]2C=CC[C@H]2[C@@H](c2ccccc2Cl)N3)c1 | . | 4.61µM* | -49.7% | 8.2µM* | 11.2µM* | .
COc1ccc(C2N(S(=O)(=O)c3ccccc3)CCN2S(=O)(=O)c2ccc(C)cc2)cc1 (stereo not drawn) | 2.8% | 14.1µM* | -1.3% | 15.8µM* | -26.3% | 32.7
CCCOc1nc2ccccc2cc1/C=C/C(=O)O | -5.3% | -28.6% | -12.7% | -22.7% | 0.3% | 29.5
c1cncc(CNc2ncnc3ccc(-c4ccoc4)cc23)c1 | 2.2% | ? | 1.3% | 10.3µM* | -1.9% | .
COc1ccc(S(=O)(=O)NCC(=O)NCc2cc(=O)n(C)c(=O)n2C)cc1C | . | 2.6% | 8.0% | 1.8% | 10.6% | -8.5
O=C(CC1NCCNC1=O)Nc1ccc2c(c1)OCO2 (stereo not drawn) | 2.0% | -2.5% | -7.4% | 12.9% | 8.3% | 14.9
COc1cccc(NC2C=CS(=O)(=O)C2)c1 (stereo not drawn) | -2.4% | 6.6% | 0.7% | 7.0% | 18.6% | -17.0
CCOC(=O)c1c(C)c(C(=O)NCc2ccccc2OC)c(C)n1C | 6.9% | 12.6µM* | -15.1% | ? | 14.3% | 4.2
Cc1cc(O)c(C(C)C)cc1N=C1CSC(=O)N1 | 0.0% | ? | -22.1% | -5.7% | 2.6% | 18.8
C=CC[C@@H](CC(=O)N[C@H](CO)Cc1ccccc1)C(=O)N[C@H](COC(=O)[C@H](CC=C)CC(=O)OC(C)(C)C)Cc1c[nH]c2ccccc12 | . | ? | -37.8% | ? | 15.8µM* | -6.1
COC(C#CCCN(C)C)(c1ccccc1)c1ccccc1 | -1.4% | 1.5% | 2.7% | -7.8% | 9.3% | -12.9
O=c1cc(-c2ccccc2)nc2cc(-c3ccc(F)cc3)[nH]n12 | 0.9% | 6.51µM* | -23.6% | 7.31µM* | -31.3% | 4.6
COc1ccc(C2C3C=CCCC3(C)C(=O)N2Cc2ccccc2)cc1Cl (stereo not drawn) | 7.4% | . | -43.4% | . | 14.1µM* | .
SMILES | TDP1 inh | TDP1 cell noCPT | HepG2 tox | TDP1 cell CPT | TGFb SMAD3 inh | IL-1B inflam inh
COc1ccc(CN2CCCC(C(=O)c3ccc(SC)cc3)C2)cc1Cn1cccn1 (stereo not drawn) | 8.1% | ? | -26.1% | ? | ? | -96.2*
Brc1cc2c(cc1Br)OCCOCCOCCO2 | . | -11.9% | 0.0% | 17.5% | 2.9% | -16.5
CC(Nc1nc(-c2ccccc2)nc2ccccc12)c1ccccc1 (stereo not drawn) | 0.0% | ? | -27.8% | ? | ? | -22.9
COCCCN1C(=O)C(CC(=O)NCCCN(C)C)CC(C(=O)N2CCOCC2)=C1C (stereo not drawn) | . | 0.2% | -0.3% | -5.3% | 5.4% | 30.7
CCN1CCN(CCC(=O)Nc2cc(OC)cc(OC)c2)CC1 | . | -2.5% | -17.8% | 4.3% | -14.6% | 1.4
COc1ccc2nc(NCc3ccccc3)[nH]c2c1 | 0.0% | 14.6µM* | -16.8% | ? | -12.6% | -101.6*
COc1ccc(CCNC(=O)c2c(C)nn(-c3ccc(F)cc3)c2-n2cccc2)cc1OC | 5.6% | . | -14.4% | . | -4.4% | .
Cc1ccc(C)c(OCCn2cc(C(=O)c3ccco3)c3ccccc32)c1 | -1.1% | 13µM* | -0.2% | 20.6µM* | 3.9% | .
COc1ccc2cc3cc(C(=O)NC4CC4)sc3nc2c1 | -1.1% | 18.4µM* | -11.0% | 23.1µM* | 7.7% | 0.0
CCCCOc1ccc(C2CC(=O)NC2=O)cc1 (stereo not drawn) | 7.0% | -10.6% | -0.2% | 1.6% | 3.9% | 2.5
COc1ccc2nc(C3CCCCC3)c3c(c2c1)CCC3 | . | ? | 3.5% | ? | ? | 16.3
O=C(Cn1ncc2ccccc21)N1CCN(c2cccc(C(F)(F)F)c2)CC1 | -4.8%[56.1 µM] | ? | -16.8% | ? | 7.6% | -5.9
CC(Oc1ccc(Cl)cc1Cl)c1nc(-c2ccc(NC(=O)c3ccco3)cc2)no1 (stereo not drawn) | 1.0% | 16.4µM* | -56.6% | 23.1µM* | 0.0% | -10.5
COc1ccccc1CC(=O)N1CCN(c2cccc(C(F)(F)F)c2)CC1 | 3.9% | 13µM* | -21.2% | 23.1µM* | ? | -4.7
COc1ccc(-c2c(C#N)c(N)nc3sc(C(=O)c4ccccc4)c(N)c23)cc1 | -1.9% | 23.1µM* | 4.3% | ? | 14.6% | -6.6
COc1ccc(NC(=O)c2cc3ccccc3o2)cc1OC | 4.4% | -17.6% | 3.4% | -11.6% | -4.9% | -16.5
COc1ccc(-n2ncc3c(NCCN4CCOCC4)ncnc32)cc1 | 0.5% | -2.7% | -1.0% | -6.4% | -0.6% | 7.4
CCc1ccc(-c2cn3c(n2)sc2cc(C(=O)NC4CCCCC4)ccc23)cc1 | 7.8% | 6.51µM* | -2.8% | 3.66µM* | -3.1% | .

From PubChem BioAssay
